Bioassay records: PubChem, Sanford-Burnham Center for Chemical Genomics
In the library only some 4.1% were active in any assay of this set; here they are far more common.
MPTP inh: inhibitors of mitochondrial permeability transition pore. isolated mouse mitochondria, Ca2+ swelling absorbance, 30 min. inhibition, % at 10 µM. hit rate 1.4% among 360,000;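 active means inhibition of 50% or more, scaled per plate between neutral and stimulator controls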;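 further: 0% = DMSO wells given calcium and 100% = 1 mM EGTA wells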
FAS-TE inh: inhibitors of human fatty acid synthase thioesterase domain. recombinant FAS-TE, OMFH fluorogenic substrate, fluorescence endpoint. inhibition, % at 15 µM. hit rate 0.67% among 360,000;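 active means compounds whose normalised, plate-corrected inhibition of enzyme fluorescence in the single-dose primary screen is 50% or more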;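 further: 0% = DMSO with enzyme and 100% = substrate without enzyme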
NR3A LBD binder: modulates the human NR3A ligand-binding domain | hit rate 2.5% among 340,000 | AID 1259313 | Tm shift relative to glycine control, % at 25 µM | NR3A LBD differential scanning fluorimetry, Tm shift; 0% = protein alone, 100% = glycine-bound protein;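 active means melting temperature shift of at least 10% of the positive control shift, at one fixed dose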
beta cell repl: induces beta-cell replication in MIN6 cells; MIN6 cells proliferation, ATPlite luminescence, 48 h; cells starved in 0.2% serum; 100% = growth in 10% serum; proliferation, % at 10 µM; hit rate 0.29% among 330,000;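 active means compounds whose signal lies at least 3.5 SD above the mean of all wells on their plate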;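 further: 0% = DMSO-treated cells in low-serum medium and 100% = 10% serum control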
p-CIP stab down: p/CIP protein destabilization. Q05BA5. F442A p/CIP-EGFP cells, EGFP fluorescence, 16 h. decrease of EGFP signal, % at 10 µM. hit rate 0.01% among 290,000. AID 1984;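 active means EGFP signal decrease of at least 30% at 10 µM or well 3 SD below plate mean, unless failing retest; inactive means the rest, including hits failing retest or dose response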
FAS-TE conf: FAS thioesterase (human) inhibition, confirmation | shares compounds with FAS-TE inh | recombinant FAS-TE, OMFH fluorogenic substrate, fluorescence | inhibition, % at 15 µM | hit rate 45% among 2,300;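 active means compounds inhibiting the enzyme by at least 50% at 15 µM in any one of the replicates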;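 further: 0% = enzyme with DMSO only and 100% = wells lacking enzyme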
Active calls of the source: *; · = no result shown.

SMILES	MPTP inh	FAS-TE inh	NR3A LBD binder	beta cell repl	p-CIP stab down	FAS-TE conf
Cc1ccc2nc(N/C(N)=N/S(=O)(=O)c3ccc([N+](=O)[O-])cc3)nc(C)c2c1	-4	67*	-3	-4	-21	55*
Cc1ccc(-c2noc(C3CCCN(S(=O)(=O)c4ccc5ccccc5c4)C3)n2)o1 (stereo not given)	-2	18	3	-3	-9	·
O=C(O)CN1C(=O)/C(=C\c2cccc(OCc3ccc(Cl)cc3Cl)c2)SC1=S	0	59*	2	-4	0	38
COc1ccc(N(C)S(=O)(=O)c2cccc(C(=O)N3CCN(S(=O)(=O)c4ccc(C)cc4)CC3)c2)cc1	0	52*	0	-4	-10	5
COc1ccc(-n2nc(C(=O)NCC(=O)N3CCN(c4cccc(Cl)c4)CC3)c3ccccc3c2=O)c(OC)c1	0	55*	-2	1	-3	30
C=CCNc1nc2c(c(=O)[nH]c(=O)n2C)n1CC(O)COc1ccc2ccccc2c1 (stereo not given)	0	-5	-2	-1	-6	·
COc1ccc(C2=Nn3c(nnc3-c3ccccc3OC)SC2)cc1OC1CCOC1 (stereo not given)	-2	-4	4	-3	·	·
CC1(Cc2cccc(C#N)c2)C(=O)Nc2c(Cl)cccc21 (stereo not given)	1	-3	·	·	·	·
COC(=O)CCCCCc1ccc(C(C)=O)s1	0	1	2	-1	-6	·
CN(C)CCCN(C(=O)COc1ccc(Cl)cc1)c1nc2cc3c(cc2s1)OCO3	-1	7	1	-6	1	·
COc1ccc(S(=O)(=O)c2cnc3ccc(OC)cc3c2N2CCC3(CC2)OCCO3)cc1	5	72*	-2	2	-2	60*
Cc1ccc(CNC(=O)Nc2nnc([C@@H]3C[C@H](O)[C@@H](CO)O3)s2)cc1	0	-12	·	·	·	·
Cc1cccc(NC(=O)CSc2nc3c(oc4ccccc43)c(=O)n2-c2ccccc2)c1	1	57*	2	0	-8	35*
COC(=O)c1cc(C(=O)OCC(=O)c2ccc3c(c2)NC(=O)CO3)cc([N+](=O)[O-])c1	0	57*	-7	-3	·	53*
O=C1C2ON(c3ccccc3)C(c3cccnc3)C2C(=O)N1c1ccc(Cl)c(Cl)c1 (stereo not given)	6	60*	-13	-1	-11	60*
CN(C)CCN(C)C1CN(Cc2ccc(F)cc2)S(=O)(=O)C1 (stereo not given)	0	-8	·	·	·	·
CC(=O)c1ccc(NC(=S)NCCc2ccc(S(N)(=O)=O)cc2)cc1	1	-2	-1	0	-16	·
O=C(CSc1ncccn1)N(Cc1cccnc1)C(CCc1ccccc1)c1nc2ccccc2[nH]1 (stereo not given)	-2	-3	·	·	·	·
Cn1c(-c2cccc([N+](=O)[O-])c2)cnc1NCc1cccc([N+](=O)[O-])c1	0	55*	0	-3	-13	28
Cc1cccc([C@@H]2[C@@H]3C(=O)N(Cc4ccccc4)C(=O)[C@@H]3[C@]3(Cc4ccc(Cl)cc4)C(=O)N(c4cccc(Br)c4)C(=O)N23)c1	4	91*	3	-5	-8	23
CC(=O)N1CCc2cc(C(=O)CN3CCCCC3)ccc21	-2	-1	13*	3	-20	·
COCc1cccc(-c2csc(C(NC(C)=O)c3ccc(F)c(F)c3)n2)c1 (stereo not given)	1	9	·	·	·	·
Cc1c(C(=O)N(C)CCOc2ccccc2)oc2c(Cl)cccc12	1	27	0	-3	·	·
CCn1cc(C(=O)NCc2ccco2)c(=O)c2cc(S(=O)(=O)N3CCCCCC3)ccc21	2	78*	-6	-5	0	58*
c1ccc(OCCOCCN2CCN(C(c3ccccc3)c3ccccc3)CC2)cc1	1	10	-1	0	-8	·
SMILES	MPTP inh	FAS-TE inh	NR3A LBD binder	beta cell repl	p-CIP stab down	FAS-TE conf
O=C(Nc1c(C(=O)N2CCOCC2)cnn1-c1ccccc1)c1ccc([N+](=O)[O-])cc1	-1	52*	-1	4	0	56*
C(=C\c1ccc2ccccc2n1)/c1ccccc1	1	19	-20	-3	2	·
C=CCn1c(O)c(N=NC(=S)Nc2ccccc2F)c2cc(S(=O)(=O)N3CCOCC3)ccc21	0	59*	-4	-4	1	16
O=C(COC(=O)c1cc([N+](=O)[O-])ccc1N1CCOCC1)Nc1ncc(Cl)cc1Cl	-2	54*	-1	1	10	71*
CC(=O)N1CCN(c2ccc(NC(=S)NC(=O)c3ccc(C)c([N+](=O)[O-])c3)cc2)CC1	9	1	-1	-2	-3	·
O=C(Nc1ccccc1)C(Cl)C(=O)c1ccccc1 (stereo not given)	-2	51*	1	-6	4	40
COc1ccccc1NS(=O)(=O)c1cc(NC(=O)C2CCC2)ccc1N1CCCCC1	6	36	0	-7	-17	·
O=C(NC(C(=O)c1ccccc1)c1ccccc1)c1ccccc1 (stereo not given)	0	4	2	·	·	·
Cc1cc(C(=O)NC(C)CCc2ccccc2)ccc1[N+](=O)[O-] (stereo not given)	1	52*	2	-2	-11	23
Cc1cc(C)c(O)c(-c2cc(C(=O)NCc3ccccc3)[nH]n2)c1	17	7	2	-5	-6	·
O=C(Nc1ccc(OC(F)(F)F)cc1)c1cccc(-n2cnnn2)c1	0	56*	3	-2	·	44
CC(C)(C)N(Cc1ccccc1)C(=O)COC(=O)c1cccc([N+](=O)[O-])c1	7	77*	1	0	-3	42*
CCOC(=O)c1c(NC(C)=O)sc2c1CCC(C=NCCCN(CC)CC)=C2Sc1ccccc1	-4	56*	1	-4	·	38
N#Cc1ccc(Sc2nc3ccccc3[nH]2)cc1C#N	2	74*	2	-1	6	85*
COc1ccc(CC(=O)Oc2ccc(C(C)(C)C)cc2)cc1S(=O)(=O)N1CCOCC1	0	60*	-1	1	·	15
O=C1OCCN1C(=O)[C@H]1[C@H](c2ccc(Cl)cc2)C(c2ccc(F)cc2)=NN1c1ccccc1	2	74*	0	·	·	32
Cc1cccc(C2=NN(c3ccc(Br)cc3)[C@@H](C(=O)N3CCOC3=O)[C@@H]2c2ccc([N+](=O)[O-])cc2)c1	2	85*	-14	·	·	13
COC(=O)c1cc(C(=O)OCC(=O)NC2CCCCCCC2)cc([N+](=O)[O-])c1	1	70*	1	2	·	37*
COc1ccc(-c2nnn(Cc3ccccc3)n2)cc1	0	20	0	-2	-3	·
